Data as given in PubChem BioAssay AID1159580 (chemical genetic matrix, 2015).
Hit rate of the full screen: of about 5,500 compounds, about 2,000 (36%) were called active. Not shown: some 18% with an inconclusive outcome. No stated cut-off is given here; in the data, active means normalized growth mostly below about 0.91 (no sharp cut-off); inconclusive means no clear call, values can overlap the other calls; inactive means mostly above about 0.92. The list shows a part of the results.

Experiment: chemical genetic growth profiling, strain panel (AID 1159580);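 further: tested at 20 µM; growth read once vehicle control cultures reached saturation at 30 °C; 1 = growth at the plate median or of vehicle wells; lower values mean less growth of the strain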
Settings: S. cerevisiae deletion strains, growth OD

Measured: normalized growth

CCOCN(C(=O)CCl)c1c(C)cccc1CC
inactive: locus YAL013W, strain DEP1, active compounds read low 0.995 | locus YAL021C, strain ccr4, active compounds read low 0.988 | locus YAL026C, strain drs2, active compounds read low 0.998 | locus YAL030W, strain snc1, active compounds read low 0.992 | locus YBL061C, strain skt5, active compounds read low 0.994 | locus YBR009C, strain hhf1, active compounds read low 0.994 | locus YBR021W, strain FUR4, active compounds read low 1.01 | locus YBR023C, strain chs3, active compounds read low 0.98 | locus YBR171W, strain sec66, active compounds read low 0.971 | locus YBR229C, strain ROT2, active compounds read low 0.992 | locus YBR231C, strain swc5, active compounds read low 0.989 | locus YBR279W, strain paf1, active compounds read low 0.999 | locus YCL011C, strain gbp2, active compounds read low 0.998 | locus YCL016C, strain dcc1, active compounds read low 0.991 | locus YCL029C, strain bik1, active compounds read low 0.976 | locus YCL061C, strain MRC1, active compounds read low 0.98 | locus YCL069W, strain vba3, active compounds read low 0.992 | locus YCR088W, strain abp1, active compounds read low 0.984 | locus YDL005C, strain med2, active compounds read low 0.982 | locus YDL035C, strain GPR1, active compounds read low 0.99 | locus YDL040C, strain nat1, active compounds read low 1 | locus YDL074C, strain BRE1, active compounds read low 1.03 | locus YDL101C, strain DUN1, active compounds read low 0.983 | locus YDL134C, strain PPH21, active compounds read low 0.995 | locus YDL185W, strain tfp1, active compounds read low 0.967 | locus YDL192W, strain arf1, active compounds read low 0.979 | locus YDR001C, strain nth1, active compounds read low 0.991 | locus YDR069C, strain doa4, active compounds read low 0.987 | locus YDR101C, strain arx1, active compounds read low 0.98 | locus YDR137W, strain rgp1, active compounds read low 0.975 | locus YDR150W, strain NUM1, active compounds read low 0.954 | locus YDR159W, strain sac3, active compounds read low 0.959 | locus YDR162C, strain NBP2, active compounds read low 1 | locus YDR195W, strain ref2 0.982 | locus YDR297W, strain sur2, active compounds read low 0.986 | locus YDR318W, strain mcm21, active compounds read low 0.985 | locus YDR334W, strain swr1, active compounds read low 0.986 | locus YDR335W, strain msn5, active compounds read low 0.998 | locus YDR388W, active compounds read low 0.978 | locus YDR392W, strain spt3, active compounds read low 0.975 | locus YDR502C, strain sam2, active compounds read low 0.974 | locus YEL003W, strain gim4, active compounds read low 0.996 | locus YEL037C, strain rad23, active compounds read low 0.994 | locus YEL061C, strain CIN8 (second series), active compounds read low 0.994 | locus YEL061C, strain CIN8, active compounds read low 0.991 | locus YER015W, strain faa2, active compounds read low 0.993 | locus YER016W, strain bim1, active compounds read low 0.994 | locus YER110C, active compounds read low 0.978 | locus YER111C, strain swi4, active compounds read low 0.997 | locus YER155C, strain BEM2 (second series), active compounds read low 0.972 | locus YER155C, strain BEM2, active compounds read low 0.993 | locus YER167W, strain BCK2, active compounds read low 0.995 | locus YFR010W, strain ubp6, active compounds read low 0.992 | locus YGL078C, strain dbp3, active compounds read low 0.979 | locus YGL086W, strain mad1, active compounds read low 0.983 | locus YGL167C, strain pmr1, active compounds read low 0.985 | locus YGL173C, strain kem1, active compounds read low 0.976 | locus YGL227W, strain vid30, active compounds read low 0.983 | locus YGL240W, strain doc1, active compounds read low 0.985 | locus YGL248W, strain PDE1, active compounds read low 0.981 | locus YGL253W, strain hxk2, active compounds read low 0.981 | locus YGR078C, strain PAC10, active compounds read low 1 | locus YGR135W, strain pre9, active compounds read low 0.982 | locus YGR229C, strain SMI1, active compounds read low 1.01 | locus YGR252W, strain gcn5, active compounds read low 1.04 | locus YHR013C, strain ard1, active compounds read low 0.988 | locus YHR027C, strain rpn1, active compounds read low 0.98 | locus YHR030C, strain SLT2, active compounds read low 0.982 | locus YHR079C, strain IRE1 (second series), active compounds read low 0.979 | locus YHR094C, strain hxt1, active compounds read low 0.968 | locus YHR129C, strain ARP1, active compounds read low 0.963 | locus YHR142W, strain chs7, active compounds read low 1.04 | locus YHR200W, strain rpn10, active compounds read low 0.988 | locus YIL066C, strain RNR3, active compounds read low 0.976 | locus YIL073C, strain SPO22, active compounds read low 0.856 | locus YIL125W, strain kgd1, active compounds read low 0.997 | locus YIR030C, strain dcg1, active compounds read low 0.972 | locus YJL092W, strain hpr5, active compounds read low 0.985 | locus YJL095W, strain BCK1 (second series), active compounds read low 0.996 | locus YJL095W, strain BCK1, active compounds read low 1 | locus YJL115W, strain asf1, active compounds read low 0.976 | locus YJL129C, strain trk1, active compounds read low 1.01 | locus YJL134W, strain LCB3, active compounds read low 0.987 | locus YJL154C, strain vps35, active compounds read low 0.979 | locus YJL164C, strain tpk1, active compounds read low 0.994 | locus YJL166W, strain qcr8, active compounds read low 0.991 | locus YJL168C, strain set2, active compounds read low 0.984 | locus YJL187C, strain SWE1 (second series), active compounds read low 0.979 | locus YJL187C, strain SWE1, active compounds read low 0.988
